Results filed as inconclusive are left out. Entries that show only a call come without a potency. The source made the active and inactive calls. Unless noted, the call rests on the fitted dose curve; in most records, active means well fitted curve in the direction sought with a large enough effect; inconclusive means small, poorly fitted or top-dose-only effect, or another doubt; inactive means no such curve, though single readings can be large; an effect the other way counts as inactive or inconclusive.
What was measured:
[1] = target: Calcium and integrin-binding protein 1 (Homo sapiens) (UniProt Q99828); test: Primary qHTS for Identification of Calcium Integrin Binding Protein 1 (CIB1) Competitor (AID 1508620);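 further: GST tagged CIB1 binding a fluorescein labelled alphaIIb integrin peptide tracer; top concentration of the series differs between compounds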
Calcium and integrin-binding protein 1 (Homo sapiens), sequence (Q99828 whole entry, looked up): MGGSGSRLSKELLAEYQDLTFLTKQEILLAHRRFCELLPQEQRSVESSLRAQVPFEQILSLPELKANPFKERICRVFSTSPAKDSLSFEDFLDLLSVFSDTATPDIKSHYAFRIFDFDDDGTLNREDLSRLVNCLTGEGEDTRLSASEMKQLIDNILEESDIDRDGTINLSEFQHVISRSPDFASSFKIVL
Procedure, shortened: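 Fluorescence polarization competition: GST-tagged CIB1 (1 uM final) preincubated with compound 15 min at room temperature, then FITC-labelled alphaIIb peptide (100 nM final) added. After 15 min at room temperature, polarization read at Ex 480/Em 540.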

[2] = target: Protein phosphatase 1D (Homo sapiens) (UniProt O15297); test: Rhodamine-PBP qHTS Assay for Modulators of WT P53-Induced Phosphatase 1 (WIP1) (AID 1347425)
Protein phosphatase 1D (Homo sapiens), sequence (O15297 whole entry, looked up): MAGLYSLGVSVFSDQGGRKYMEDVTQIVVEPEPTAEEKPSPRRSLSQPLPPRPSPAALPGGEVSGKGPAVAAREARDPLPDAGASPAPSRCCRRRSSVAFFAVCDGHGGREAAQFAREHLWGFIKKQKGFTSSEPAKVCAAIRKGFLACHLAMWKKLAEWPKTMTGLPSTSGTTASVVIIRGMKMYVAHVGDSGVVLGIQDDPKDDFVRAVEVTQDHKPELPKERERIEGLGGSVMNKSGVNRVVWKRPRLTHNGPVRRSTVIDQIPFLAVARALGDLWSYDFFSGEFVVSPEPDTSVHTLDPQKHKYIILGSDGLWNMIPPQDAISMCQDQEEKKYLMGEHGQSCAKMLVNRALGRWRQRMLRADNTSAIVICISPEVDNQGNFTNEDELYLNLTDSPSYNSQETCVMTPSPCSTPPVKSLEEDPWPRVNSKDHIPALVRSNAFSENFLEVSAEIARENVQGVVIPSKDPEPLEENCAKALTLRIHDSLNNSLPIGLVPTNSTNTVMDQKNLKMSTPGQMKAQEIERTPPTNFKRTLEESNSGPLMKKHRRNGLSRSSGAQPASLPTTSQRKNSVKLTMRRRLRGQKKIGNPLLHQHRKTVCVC
Procedure, shortened: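 Steps: enzyme with Rh-PBP sensor and compounds, room-temperature incubation of 1 hr, baseline read, addition of VEPPL-pS-QETFS (10 uM final), kinetic fluorescence reads at 525/598 nm. Activity equals final minus baseline signal.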

[3] = Primary qHTS for inhibitors of La Crosse Virus (LACV) - induced cell death in SH-SY5Y cells (AID 1508616);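 further: top concentration of the series differs between compounds; higher means more rescue of cells from virus-induced death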
Procedure, shortened: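 Screening measures cell viability in LACV-infected SH-SY5Y cultures. Compound was added before virus (0.01 MOI), and ATP was detected by luminescence 6 days later.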

[4] = Primary qHTS for small molecule stabilizers of the endoplasmic reticulum resident proteome: Secreted ER Calcium Modulated Protein (SERCaMP) assay (AID 1508630)
Procedure, shortened: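 The SH-SY5Y reporter protocol was run at 3 concentrations up to 38.3 uM (primary) or 11 concentrations (follow-up): 16 h compound, 100 nM thapsigargin for 4 h, then extracellular luciferase luminescence.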

[5] = target: Calcium and integrin-binding protein 1 (Homo sapiens) (UniProt Q99828); test: Confirmatory qHTS for Identification of Calcium Integrin Binding Protein 1 (CIB1) Competitor (AID 1508617); further: nearly all actives have a fitted effect of over 65% in size; further: potency means the concentration at half of the fitted maximal effect
Procedure, shortened: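 Binding competition between test compounds and fluorescent alphaIIb peptide for 1 uM CIB1-GST is monitored by FP at 480/540 nm. Final compound range is up to 114 uM; unlabeled peptide serves as reference competitor.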

[6] = target: Cytochrome P450 2D6 (Homo sapiens) (UniProt P10635); test: Cytochrome P450 family 2 subfamily D member 6 (CYP2D6) small molecule antagonists: luciferase biochemical (cell-free) qHTS assay (AID 1645840; active means well fitted curve in the direction sought with a large enough effect in the repeat runs; an effect the other way counts as inactive or inconclusive; further: potency means the concentration at half of the fitted maximal effect; nearly all actives have a fitted effect of over 55% in size)
Cytochrome P450 2D6 (Homo sapiens), sequence (P10635 whole entry, looked up): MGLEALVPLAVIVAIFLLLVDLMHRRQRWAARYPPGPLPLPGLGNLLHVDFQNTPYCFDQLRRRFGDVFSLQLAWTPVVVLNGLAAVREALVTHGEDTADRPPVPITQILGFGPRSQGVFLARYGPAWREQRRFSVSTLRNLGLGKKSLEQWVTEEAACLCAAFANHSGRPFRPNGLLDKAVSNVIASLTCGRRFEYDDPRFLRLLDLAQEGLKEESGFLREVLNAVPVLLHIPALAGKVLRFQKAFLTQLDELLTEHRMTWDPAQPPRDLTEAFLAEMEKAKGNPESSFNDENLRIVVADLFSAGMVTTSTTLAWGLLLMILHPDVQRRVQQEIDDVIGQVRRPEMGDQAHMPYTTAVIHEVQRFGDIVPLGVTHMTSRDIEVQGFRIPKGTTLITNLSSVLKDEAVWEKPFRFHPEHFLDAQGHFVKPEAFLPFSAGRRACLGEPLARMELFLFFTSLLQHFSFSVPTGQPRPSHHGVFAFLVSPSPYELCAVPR
Procedure, shortened: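 P450-Glo CYP2D6 system: proluciferin substrate converted by enzyme to luciferin, read by luminescence proportional to activity. Enzyme-substrate mix with compound 10 min at room temperature, then NADPH regeneration 1 h before detection reagent.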

[7] = Counterscreen qHTS for small molecule stabilizers of the endoplasmic reticulum resident proteome: GLuc-NoTag assay (AID 1508627);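 further: SH-SY5Y cells given compound then 100 nM thapsigargin to empty ER calcium; series mostly up to about 76 µM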
Procedure, shortened: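 Counterscreen line: SH-SY5Y-GLuc-NoTag. Seed, 5 h; compound, 19 h; thapsigargin 100 nM, 4 h; 37C/5% CO2. Readout: secreted GLuc luminescence, coelenterazine 0.07x final, no lysis.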

## C[N+]1(C)[C@@H]2C[C@@H](OC(=O)C(O)(c3cccs3)c3cccs3)C[C@H]1[C@@H]1O[C@@H]12
[1]
  Potency: inactive

## Cc1ccccc1C(=O)Nc1ccc(C(=O)N2CCCC(O)c3cc(Cl)ccc32)c(C)c1 (configuration not stated)
[2]
  outcome: inactive
[3]
  outcome: inactive
[1]
  Potency: inactive
[4]
  outcome: inactive

## C[C@@H](NCc1cc2ccccc2[nH]1)c1cccc2ccccc12
[5]
  Potency: inactive
[4]
  outcome: inactive
[6]
  Potency: 0.0952 µM (active)

## CN1CCCN(C(=O)c2cccc(-c3ccc(C=C4C(=O)Nc5ccc(Cl)cc54)o3)c2)CC1
[5]
  Potency: 35.5 µM (active)
[4]
  outcome: inactive

## C=CC[C@@H]1C=C(C)C[C@H](C)C[C@H](OC)[C@H]2O[C@@](O)(C(=O)C(=O)N3CCCC[C@H]3C(=O)O[C@H](C(C)=C[C@@H]3CC[C@H](O)[C@H](OC)C3)[C@@H](C)[C@@H](O)CC1=O)[C@@H](C)C[C@@H]2OC
[7]
  outcome: inactive

## CC(C)C[C@H](NC(=O)CNC(=O)c1cc(Cl)ccc1Cl)B1OC(=O)CC(CC(=O)O)(C(=O)O)O1 (some centres not stated)
[1]
  Potency: inactive
[4]
  outcome: inactive

## CCN(CC)CCCCNc1ncc2c(n1)N(C)C(=O)N(c1c(Cl)c(OC)cc(OC)c1Cl)C2
[1]
  Potency: inactive
[4]
  outcome: inactive

## COc1cc2c(cc1OC)[C@@H]1C(=O)c3ccc4c(c3O[C@@H]1CO2)C=CC(C)(C)O4
[1]
  Potency: inactive
[4]
  outcome: inactive

## CCNC(=O)c1cc2c(-c3cc(OCCN4CCCC4)c(Cl)cc3Cl)nc(N)nc2s1
[1]
  Potency: inactive
[4]
  outcome: inactive

## CCOC(=O)C=C[C@H](C[C@@H]1CCNC1=O)NC(=O)[C@@H](CC(=O)[C@@H](NC(=O)c1cc(C)on1)C(C)C)Cc1ccc(F)cc1
[1]
  Potency: inactive
[4]
  outcome: inactive

## C[C@@H](Oc1ccc2[nH]nc(C=Cc3cnn(CCO)c3)c2c1)c1c(Cl)cncc1Cl
[1]
  Potency: inactive
[4]
  outcome: inactive

## COc1ccc(C[C@@H](C)[C@@H](C)Cc2ccc(OC)c(OC)c2)cc1OC
[1]
  Potency: inactive
[4]
  outcome: inactive

## CCCCOc1ccc(C(=O)Nc2ccc(F)cc2F)cc1
[1]
  Potency: inactive
[4]
  outcome: inactive

## c1cncc(CN2CCC(n3ncc4c(N5CCOCC5)nc(-c5ccc6[nH]ccc6c5)nc43)CC2)c1
[1]
  Potency: inactive
[4]
  outcome: inactive

## Cc1cc(-c2nnc3n2CCCCC3)c(C)n1-c1ccccc1
[1]
  Potency: inactive
[4]
  outcome: inactive

## C=C1C[C@@]2(O)O[C@@]3(C[C@H]2C(C)C)[C@H](C)CC[C@H]13
[1]
  Potency: inactive
[4]
  outcome: inactive

## C[C@H](NC(=O)C(C#N)=Cc1cccc(Br)n1)c1ccccc1
[1]
  Potency: inactive
[4]
  outcome: inactive

## c1cc(CN2CCCNCCNCCCNCC2)ccc1CN1CCCNCCNCCCNCC1
[1]
  Potency: inactive
[4]
  outcome: inactive

## COc1ccc(Nc2nccc(NCCO)n2)cc1
[1]
  Potency: inactive
[4]
  outcome: inactive

## O=C(CN1C(=O)C2(CCCC2)NC[C@H]1c1cc(F)cc(F)c1)Nc1ccc2c(c1)C[C@@]1(C2)C(=O)Nc2ncccc21
[1]
  Potency: inactive
[4]
  outcome: inactive

## O=c1ccn([C@@H]2O[C@H](CO)[C@H](O)[C@@H]2F)c(=O)[nH]1
[1]
  Potency: inactive
[4]
  outcome: inactive

## CC(=O)N[C@@H]1[C@H](O[C@@H]2c3ccc(c(Cl)c3)Oc3cc4cc(c3O[C@H]3O[C@H](CO)[C@@H](O)[C@H](O)[C@H]3NC(=O)CCCCCCCC(C)C)Oc3ccc(cc3Cl)C[C@H]3NC(=O)[C@H](N)c5ccc(O)c(c5)Oc5cc(O)cc(c5)[C@H](NC3=O)C(=O)N[C@H]4C(=O)N[C@H]3C(=O)N[C@@H]2C(=O)N[C@@H](C(=O)O)c2cc(O)cc(O[C@H]4O[C@H](CO)[C@@H](O)[C@H](O)[C@H]4O)c2-c2cc3ccc2O)O[C@H](CO)[C@@H](O)[C@@H]1O
[1]
  Potency: inactive
[4]
  outcome: inactive

## O=C(O)CCCCCC(=O)NN=C1CCCC1
[1]
  Potency: inactive
[4]
  outcome: inactive

## COc1cc2c(cc1O)CCC1C2CC[C@@]2(C)C1CC[C@@H]2O (some centres not stated)
[1]
  Potency: inactive
[4]
  outcome: inactive

## NC[C@H]1O[C@H](O[C@H]2[C@@H](O)[C@@H](O[C@H]3O[C@H](CO)[C@@H](O)[C@H](N)[C@@H]3O)[C@H](N)C[C@@H]2N)[C@H](N)C[C@H]1O
[1]
  Potency: inactive
[4]
  outcome: inactive

## COc1cc2ncnc(Nc3cccc(Br)c3)c2cc1OC
[1]
  Potency: inactive
[4]
  outcome: inactive

## C=CC(=O)Nc1cc(NC(=O)c2ccc(C)c(NC(=O)c3ccno3)c2)cc(C(F)(F)F)c1
[1]
  Potency: inactive
[4]
  outcome: inactive

## Cc1cnc(Nc2ccc(N3CCN(C)CC3)cc2)nc1Nc1cccc(S(=O)(=O)NC(C)(C)C)c1
[1]
  Potency: inactive
[4]
  outcome: inactive

## NC(=NCCCCCCN=C(N)N=C(N)Nc1ccc(Cl)cc1)N=C(N)Nc1ccc(Cl)cc1
[1]
  Potency: inactive
[4]
  outcome: inactive

## CC(C)c1cc(C(C)C)c(CC(=O)NS(=O)(=O)Oc2c(C(C)C)cccc2C(C)C)c(C(C)C)c1
[1]
  Potency: inactive
[4]
  outcome: inactive

## CC(N[C@H]1CCCC[C@H]1NC(=O)c1ccc(Cl)cc1)c1cccc2ccccc12 (some centres not stated)
[1]
  Potency: inactive
[4]
  outcome: inactive

## N#Cc1cc(NC(=O)Nc2nnc(-c3ccncc3)s2)ccc1-c1cn[nH]c1
[1]
  Potency: inactive
[4]
  outcome: inactive

## C[C@H](NCc1ccc2c(c1)nc(NC(=O)c1ccc(-c3cn[nH]c3)s1)n2CCc1ccccc1)C(C)(C)C
[1]
  Potency: inactive
[4]
  outcome: inactive

— PubChem BioAssay (NCATS)
